Measured values published in PubChem BioAssay (EPA / NIEHS).
Results filed as inconclusive are left out. More than one record can exist for a structure, and the calls need not agree. Activity calls are given as the source filed them. How the source made its calls: active means hit-call score of the fitted dose curve at least 0.9, where 1 is the maximum; inconclusive means response in the unintended direction; inactive means score below 0.9.

molecular target: Agonist Androgen Response Element (ARE), AR (gene 367) (UniProt P10275); assay: OT_AR_ARELUC_AG_1440: Odyssey Thera (OT) 24-hour CHO-K1 Luciferase Assay for Agonist Androgen Response Element (ARE) (AID 2283379)
Sequence (P10275 whole entry, looked up): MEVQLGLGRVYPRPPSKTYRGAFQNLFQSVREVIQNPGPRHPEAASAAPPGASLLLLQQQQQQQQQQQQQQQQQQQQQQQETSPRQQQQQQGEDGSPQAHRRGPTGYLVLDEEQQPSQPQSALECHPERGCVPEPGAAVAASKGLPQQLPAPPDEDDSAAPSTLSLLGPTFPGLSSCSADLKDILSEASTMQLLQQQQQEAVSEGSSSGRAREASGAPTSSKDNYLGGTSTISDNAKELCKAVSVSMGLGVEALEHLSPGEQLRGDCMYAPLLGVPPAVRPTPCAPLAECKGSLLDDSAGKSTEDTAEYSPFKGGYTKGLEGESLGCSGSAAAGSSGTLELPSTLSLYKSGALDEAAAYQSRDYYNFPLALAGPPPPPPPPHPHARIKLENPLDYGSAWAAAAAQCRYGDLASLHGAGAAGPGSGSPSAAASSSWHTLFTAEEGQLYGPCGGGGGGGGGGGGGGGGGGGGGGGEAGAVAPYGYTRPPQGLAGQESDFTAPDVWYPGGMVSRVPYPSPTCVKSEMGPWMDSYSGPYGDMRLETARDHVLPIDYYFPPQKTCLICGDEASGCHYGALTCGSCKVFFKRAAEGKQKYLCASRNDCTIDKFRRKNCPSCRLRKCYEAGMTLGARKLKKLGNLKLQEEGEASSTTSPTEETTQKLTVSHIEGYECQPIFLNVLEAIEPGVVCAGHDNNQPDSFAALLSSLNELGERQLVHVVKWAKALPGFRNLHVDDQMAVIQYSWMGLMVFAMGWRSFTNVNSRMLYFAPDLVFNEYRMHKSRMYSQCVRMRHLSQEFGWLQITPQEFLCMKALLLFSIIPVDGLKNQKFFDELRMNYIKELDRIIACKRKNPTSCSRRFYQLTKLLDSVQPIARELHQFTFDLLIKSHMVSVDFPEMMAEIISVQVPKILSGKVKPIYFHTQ
In short: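 Luminescence increase above DMSO, read after a 24 h compound treatment of CHO-K1 cells expressing an androgen response element luciferase reporter, gives the single primary endpoint; concentration-response fitting used the positive direction.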

`COCC(C)OCC(C)O` (stereo not given) was tested. Which outcome did it give?
Its outcome is “inactive”.

How did the outcome turn out when `CCC(=C(c1ccc(O)cc1)c1ccc(OCCN(C)C)cc1)c1ccccc1` was run?
Its outcome is “inactive”.

Which results are given for `O=C(O)c1ccccc1C(c1ccc(O)cc1)c1ccc(O)cc1`?
AC50: 1.95 µM (active); outcome: inactive

With `OCCC(F)(F)C(F)(F)C(F)(F)C(F)(F)C(F)(F)C(F)(F)C(F)(F)C(F)(F)F` as the molecule, how does the AC50 read?
Its AC50 is 21.8 µM (active).

Which outcome does the source give for `Cc1oc(-c2ccccc2)nc1CCOc1ccc(C[C@H](Nc2ccccc2C(=O)c2ccccc2)C(=O)O)cc1` here?
The outcome was “inactive”.

`c1ccc2c(c1)ccc1ccccc12` was tested. Which outcome did it give?
The outcome was “inactive”.

`CC[C@H](c1ccc(O)cc1)[C@@H](CC)c1ccc(O)cc1` was tested. Which outcome did it give?
The outcome was “inactive”.

How did the outcome turn out when `O=c1c(-c2ccc(O)cc2)coc2cc(O)ccc12` was run?
Its outcome is “inactive”.

With `CC(=O)CC(C)(C)O` as the molecule, how does the outcome read?
Its outcome is “inactive”.
